Mcl-1 Bim block = human Bim-Mcl-1 interaction inhibition | Bead-based flow cytometry, Bim peptide-Mcl-1 binding | inhibition, % at 10 µM | 190,000 tested, 0.1% active; in the data active means inhibition above about 40%;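 further: 0% = no compound tracer wells and 100% = peptide blocker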
Mcl1 Noxa PPI = disrupts binding of human Mcl-1 to Noxa peptide; 220,000 tested, 1.5% active; inhibition, % at 21.7 µM; Q07820; TR-FRET Mcl-1/Noxa peptide binding, 2 h;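 active means compounds that cut the protein-peptide binding signal by more than 50% relative to plate controls in a single-dose test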;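 further: His-tagged Mcl-1 with rhodamine Noxa BH3 peptide and terbium anti-His antibody; 0% = Mcl-1 plus Noxa peptide wells and 100% = peptide-only wells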
eIF4E-4G inh = blocks eIF4E binding to eIF4G. TR-FRET eIF4E-eIF4GI(517-606) binding, 2 h. P63073+Q04637. 220,000 tested, 0.37% active. inhibition, % at 21.7 µM;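 active means inhibition above about 30%, limit read from the data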;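 further: 0% = full FRET control wells and 100% = background wells lacking eIF4GI fragment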
Mcl1 Bid PPI = Mcl-1/Bid interaction inhibition. inhibition, % at 21.7 µM. TR-FRET Mcl-1/Bid-Dy647 peptide binding, 1536-well. 220,000 tested, 0.97% active. Q07820;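 active means compounds that cut the binding signal by more than half at the single screening dose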;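 further: His-tagged Mcl-1 with europium anti-His antibody binding Bid BH3 peptide; 0% = Mcl-1 plus peptide wells and 100% = peptide-only wells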
14-3-3 Bad PPI = disrupts binding of bovine 14-3-3 zeta to phospho-Bad peptide; P63103; TR-FRET 14-3-3zeta/Dy647-pBad peptide displacement, 1 h; inhibition, % at 21.7 µM; 220,000 tested, 0.71% active;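 active means inhibition above about 70%, limit read from the data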;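 further: 0% = full 14-3-3 plus peptide FRET controls and 100% = background without 14-3-3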
Hck Nef HTS = blocks Nef-activated human Hck kinase; P08631; Recombinant Hck-YEEI plus Nef, Z-Lyte FRET kinase assay; inhibition, % at 20 µM; 220,000 tested, 0.68% active; AID 463187;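 active means Hck-Nef kinase inhibition above about 50%, limit read from the data; inactive means inhibition below that limit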;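 further: 0% = DMSO with Hck plus Nef and 100% = Hck alone without Nef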
Target sequence (P08631 whole entry, looked up): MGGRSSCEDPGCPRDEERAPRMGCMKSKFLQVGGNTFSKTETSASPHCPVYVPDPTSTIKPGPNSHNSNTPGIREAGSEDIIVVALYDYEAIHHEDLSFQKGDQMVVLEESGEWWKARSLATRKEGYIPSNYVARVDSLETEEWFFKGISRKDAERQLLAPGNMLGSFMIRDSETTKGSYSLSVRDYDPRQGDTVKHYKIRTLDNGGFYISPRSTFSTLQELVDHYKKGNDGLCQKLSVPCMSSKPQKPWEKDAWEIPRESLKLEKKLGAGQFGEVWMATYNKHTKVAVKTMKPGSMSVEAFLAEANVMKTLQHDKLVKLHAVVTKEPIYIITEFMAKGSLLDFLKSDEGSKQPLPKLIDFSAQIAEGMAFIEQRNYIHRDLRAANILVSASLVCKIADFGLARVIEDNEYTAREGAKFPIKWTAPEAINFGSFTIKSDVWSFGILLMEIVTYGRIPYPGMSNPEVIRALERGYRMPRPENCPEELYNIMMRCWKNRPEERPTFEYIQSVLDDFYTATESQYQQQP
Hck-Nef confirm = confirmation of Hck-Nef kinase inhibitors. Recombinant Hck-YEEI:Nef, Z-Lyte FRET kinase assay. AID 463188. calls only at 10 µM. shares compounds with Hck Nef HTS. 1,300 tested, 28% active;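 active means average inhibition of at least 50%, with Z-scores no higher than 3 in both the phospho-tyrosine peptide and fluorescence counterscreens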
Starred values were filed as active, the others as inactive; i = inactive; · = no result given; + = active, no number; [ ] = dose if it differs, or a comment. The list is not random: actives were taken first. Their share in the collection is about 3.5%.

SMILES	Mcl-1 Bim block	Mcl1 Noxa PPI	eIF4E-4G inh	Mcl1 Bid PPI	14-3-3 Bad PPI	Hck Nef HTS	Hck-Nef confirm
COCCNC(=O)C(c1ccc(C)o1)N(Cc1ccco1)C(=O)c1snc(C(N)=O)c1N (stereo not drawn)	-2	-6	1	-29	-11	15	·
C=CCOC(=O)C1=C[C@@H](c2ccc(C(F)(F)F)cc2)[C@H](CCCO)[C@@H](OCC)O1	0	-17	3	-1	1	10	·
O=C(CN(Cc1cccs1)C(=O)CNS(=O)(=O)c1ccc(Cl)cc1)NCC1CCCO1 (stereo not drawn)	0	-16	2	-28	-3	53*	i
COc1ccc(NC(=O)c2oc3ccccc3c2NC(=O)C2CC2)cc1	1	10	3	-7	-2	2	·
COc1cc(C(=O)O)nc(OC)n1	0	8	-2	-5	7	-8	·
N#C/C(=C\c1ccc(-c2ccc(F)cc2)o1)C(=O)Nc1nc(-c2cccs2)cs1	1	57*	5	22	14	20	·
OCCN1CCN(C(=S)NCCc2ccccc2)CC1	-4	0	-2	-25	-16	0	·
CCCCc1cc(=O)oc2c(CN3CCCC3)c(O)ccc12	0	·	·	·	·	97*	i
CCCCNC(=O)c1cc2c(=O)n3cccc(C)c3nc2n(Cc2ccncc2)c1=N	1	-1	6	-7	-4	67*	i
CC(C)c1nnc(NC(=O)c2ccc(N3C(=O)CCC3=O)cc2)s1	0	-6	5	-24	-5	19	·
COc1ccc(OCC(=O)Nc2nc3ccc(NC(C)=O)cc3s2)cc1	-9	10	3	-20	7	51*	i
COc1ccc(OC)c(-c2c3cc(O)c(=O)cc-3oc3cc(O)c(O)cc23)c1	-116	91*	51*[fluorescence artefact?]	-1	75*[fluorescence artefact?]	54*	i
Cc1ccc(C(=O)N2CCC3(CC2)Oc2ccc(F)cc2C(=O)C32CC(c3ccc(Cl)cc3)=NO2)s1 (stereo not drawn)	·	-1	-3	-36	-1	21	·
COc1ccc(OC)c(C2=NOC(C(=O)Nc3cc(C)on3)C2)c1 (stereo not drawn)	·	-12	6	-1	4	-8	·
NS(=O)(=O)c1ccc(N2N=C(c3ccc(Br)cc3)CC2c2ccc(F)cc2)cc1 (stereo not drawn)	-5	-6	3	-3	-5	117*	i
COc1cc2c(cc1OC)C(c1cc3ccccc3oc1=O)=NC(C)(C)C2	17	14	0	-3	3	-7	·
O=C(NCCCc1nc2ccccc2[nH]1)c1ccc(F)cc1	0	2	2	-12	-7	15	·
CCCOc1c(Br)cc(C2C3=C(CCCC3=O)N(CC)C3=C2C(=O)CCC3)cc1OC	-3	33	10	0	13	47	·
C=CCOc1ccc(/C=C2\C(=N)N3N=C(S(=O)(=O)CC)SC3=NC2=O)cc1OC	1	30	-5	-10	4	1	·
COc1cc(/C=N/NC(=O)c2cc(-c3c(C)nn(-c4ccccc4)c3C)n[nH]2)ccc1O	0	28	0	-21	-8	43	·
C=CCOc1ccc(Br)cc1/C=C1/SC(=Nc2ccc(C(=O)O)cc2)NC1=O	-6	55*	4	-16	11	59*	+
CCOC(=O)/C(N=Nc1sc(C(=O)OCC)c(C)c1C(=O)OCC)=C(\C)O	1	13	4	-15	1	0	·
COc1ccccc1NC(=O)c1cc2c(s1)-c1ccccc1S(=O)(=O)C2	·	-118	6	-53	-2	52*	i
Cc1cccn2c(=O)c(/C=N/O)c(Nc3ccccc3F)nc12	·	-29	-8	54*	87*	70*	i
Cc1cccc2c(SCC(=O)NCC3CCCO3)nc(-c3ccc(F)cc3)nc12 (stereo not drawn)	1	-9	4	-4	2	88*	i
SMILES	Mcl-1 Bim block	Mcl1 Noxa PPI	eIF4E-4G inh	Mcl1 Bid PPI	14-3-3 Bad PPI	Hck Nef HTS	Hck-Nef confirm
CCN(CC)CCC(=O)Nc1cccc2c1C(=O)c1ccccc1C2=O	·	35	-9	0	3	17	·
O=C1/C(=C/c2ccco2)CCc2ccccc21	-1	-8	3	-73	13	100*	i
CC(C)CN(C)Cc1c(C(=O)N2CCc3ccccc3C2)nc2ccc(Cl)cn12	-3	-22	7	-13	6	0	·
COC(=O)c1c(NC(=O)COC(=O)c2ccc(NC(=O)CC#N)cc2)sc2c1CCCCC2	0	67*	19	19	13	113*	+
CCN1CCCc2cc(CN(CCN3CCOCC3)C(=S)Nc3cc(F)cc(F)c3)ccc21	-1	60*	-1	-100	-6	55*	i
COc1ccccc1/C=N\Nc1cn[nH]c(=O)c1Cl	-2	11	2	-7	-6	61*	i
O=c1cc(CO)oc(C(Nc2ccccn2)c2ccc(C(F)(F)F)cc2)c1O (stereo not drawn)	-2	37	7	18	-2	2	·
CC(=O)c1c(O)c2ccccc2n(C)c1=O	0	51*	1	-21	3	-6	·
CCc1ccc2c(c1)C(=O)C(=O)N2CC(=O)Nc1ccc(NC(=O)c2ccccn2)cc1	0	32	6	31	34	77*	+
O=C(O)CS(=O)(=O)CC(=O)O	-3	23	-1	58*	20	-1	·
Cc1onc(-c2c(F)cccc2Cl)c1C(=O)Nc1cccc(S(=O)(=O)NCc2ccco2)c1	-1	5	1	-13	-16	19	·
CC1=NN(c2ccccc2)C(=O)/C1=C\c1cn(CCC#N)nc1-c1ccc(Cl)cc1	-3	22	0	-9	2	-12	·
COc1ccc(Cn2cnc([N+](=O)[O-])c2)cc1[N+](=O)[O-]	·	2	1	0	99*	-2	·
Cc1ccc(NC(=O)c2cc(-c3ccco3)nc3ccccc23)cc1S(=O)(=O)N1CCOCC1	1	66*	9	-40	-11	69*	+
COc1ccc(Nc2ncnc3c2oc2ccccc23)cc1	2	24	4	16	67	10	·
CC(=O)c1sc2nc(CSc3nnnn3-c3ccccc3)[nH]c(=O)c2c1C	-1	96*	31*	3	26	53*	+
COc1ccc(N=Nc2c(C)[nH][nH]c2=O)cc1	-7	17	4	-41	-2	60*	i
O=c1[nH]ncc(N/N=C\c2cccs2)c1Cl	-1	11	4	-15	-16	59*	+
Cc1cc(C)cc(NC(=O)Cn2nnc3ccccc3c2=O)c1	1	1	-3	-19	-9	12	·
Cc1nn(-c2ccccc2)c(C)c1-c1cc(C(=O)N/N=C/c2ccc(O)cc2)[nH]n1	·	13	-2	-4	-3	66*	+

Bioassay records: PubChem BioAssay, several laboratories
